# PubChem BioAssay (NCATS)
# Inconclusive results are not listed. A call without a number means that no potency is given here. Calls of active or inactive are those of the source. Calls come from the whole dose curve; as a rule, active = well fitted inhibition curve with a large enough effect; inconclusive = small, poorly fitted or top-dose-only effect; inactive = flat fitted curve, though single readings scatter.
# Key:
# Test in all cases: qHTS profiling for inhibitors of Plasmodium falciparum proliferation (AID 504749); note: nearly all actives have a fitted effect of over 60% in size
# Conditions in all cases: P. falciparum in erythrocytes, SYBR Green DNA, 72 h; series mostly up to 28.7 µM
# CP286 = tested on: CP286
# Method in brief: (§1)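 Quantitative HTS: compounds pinned into medium, infected erythrocytes added (0.3% parasitemia, 2.5% hematocrit), 72 h culture at 37 C under 5% CO2. Saponin/Triton lysis with SYBR Green I, overnight RT, then fluorescence read.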
# CP291 = tested on: CP291
# Method in brief: as §1
# CP297 = tested on: CP297
# Method in brief: as §1
# CP305 = tested on: CP305
# Method in brief: as §1
# CP315 = tested on: CP315
# Method in brief: as §1
# CP325 = tested on: CP325
# Method in brief: as §1
# CP329 = tested on: CP329
# Method in brief: as §1
# CP335 = tested on: CP335
# Method in brief: as §1
# DFO2036 = tested on: DFO2036
# Method in brief: as §1
# DIV14 = tested on: DIV14
# Method in brief: as §1
# DIV17 = tested on: DIV17
# Method in brief: as §1
# DIV30 = tested on: DIV30
# Method in brief: as §1
# Dd2 = tested on: Dd2
# Method in brief: as §1
# ECU = tested on: ECU
# Method in brief: as §1
# FAB9 = tested on: FAB9
# Method in brief: as §1
# GB4 = tested on: GB4
# Method in brief: as §1
# HB3 = tested on: HB3
# Method in brief: as §1
# ICS = tested on: ICS
# Method in brief: as §1
# JCK = tested on: JCK
# Method in brief: as §1
# N140 = tested on: N140
# Method in brief: as §1
# Potency is the fitted concentration of half-maximal effect.
SMILES,Potency (CP286),Potency (CP291),Potency (CP297),Potency (CP305),Potency (CP315),Potency (CP325),Potency (CP329),Potency (CP335),Potency (DFO2036),Potency (DIV14),Potency (DIV17),Potency (DIV30),Potency (Dd2),Potency (ECU),Potency (FAB9),Potency (GB4),Potency (HB3),Potency (ICS),Potency (JCK),Potency (N140)
Nc1ncn([C@@H]2O[C@H](CO)[C@@H](O)[C@H]2O)c(=O)n1,inactive,inactive,inactive,inactive,inactive,inactive,inactive,inactive,inactive,inactive,inactive,inactive,inactive,inactive,inactive,inactive,inactive,inactive,inactive,inactive
O=C(CCNNC(=O)c1ccncc1)NCc1ccccc1,inactive,inactive,inactive,inactive,inactive,inactive,inactive,inactive,inactive,inactive,inactive,inactive,inactive,inactive,inactive,inactive,inactive,inactive,inactive,inactive
Cc1ccc(=O)n(-c2ccccc2)c1,inactive,inactive,inactive,inactive,inactive,inactive,inactive,inactive,inactive,inactive,inactive,inactive,inactive,inactive,inactive,inactive,inactive,inactive,inactive,inactive
CC(C)NNC(=O)c1ccncc1,inactive,inactive,inactive,inactive,inactive,inactive,inactive,inactive,7.94 µM (active),inactive,inactive,inactive,inactive,inactive,inactive,inactive,inactive,inactive,inactive,–
CCCCNC(=O)NS(=O)(=O)c1ccc(C)cc1,inactive,inactive,inactive,inactive,inactive,inactive,inactive,inactive,inactive,inactive,inactive,inactive,inactive,inactive,inactive,inactive,inactive,inactive,inactive,inactive
C[C@H](CS)C(=O)N1CCC[C@H]1C(=O)O,inactive,inactive,inactive,inactive,inactive,inactive,inactive,inactive,inactive,inactive,inactive,inactive,inactive,inactive,inactive,inactive,inactive,inactive,inactive,inactive
CN(C)C(=O)Oc1cccc([N+](C)(C)C)c1,inactive,inactive,inactive,inactive,inactive,inactive,inactive,inactive,inactive,inactive,inactive,inactive,inactive,inactive,inactive,inactive,inactive,inactive,inactive,inactive
Cc1scc2c1N(C(=O)CN1CCN(C)CC1)c1ccccc1NC2=O,inactive,inactive,inactive,inactive,inactive,inactive,inactive,inactive,inactive,inactive,inactive,inactive,inactive,inactive,inactive,inactive,inactive,inactive,inactive,inactive
FC(F)(F)c1ccccc1-n1ccnc1,inactive,inactive,inactive,inactive,inactive,inactive,inactive,inactive,inactive,inactive,inactive,inactive,inactive,inactive,inactive,inactive,inactive,inactive,inactive,inactive
CSc1ccc(C(=O)c2[nH]c(=O)[nH]c2C)cc1,inactive,inactive,inactive,inactive,inactive,inactive,inactive,inactive,inactive,inactive,inactive,inactive,inactive,inactive,inactive,inactive,inactive,inactive,inactive,inactive
CCN(CC)CC(=O)Nc1c(C)cccc1C,inactive,inactive,inactive,inactive,inactive,inactive,inactive,inactive,inactive,inactive,inactive,inactive,inactive,inactive,inactive,inactive,inactive,inactive,inactive,inactive
CN=C(NC#N)NCCSCc1nc[nH]c1C,inactive,inactive,inactive,inactive,inactive,inactive,inactive,inactive,inactive,inactive,inactive,inactive,inactive,inactive,inactive,inactive,inactive,inactive,inactive,inactive
CN(C)C(=O)Oc1ccc[n+](C)c1,inactive,inactive,inactive,inactive,inactive,inactive,inactive,inactive,inactive,inactive,inactive,inactive,inactive,inactive,inactive,inactive,inactive,inactive,inactive,inactive
